We go through 32 targets from the supplement of paper PMC12067926.

Compound in this assay: COc1c(Cl)ccc(Cl)c1C(=O)O
As to the kind of experiment: relative growth (AUC of 72 h growth curve relative to DMSO control, dAUC) (ratio); higher = more growth (less inhibition), active = hit call of the paper. Conditions: 20 µM;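 active = growth AUC significantly below the DMSO wells by Dunnett test; inactive = the rest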. On the procedure: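 Environmental bacterial isolates (Iceland stream sediment and Silwood Park soil) and whole stream-sediment communities were grown in LB from a 1:100 dilution with each pesticide at 20 µM (1% DMSO). A600 was read hourly for 72 h and the area under a spline-fitted growth curve (AUC) was computed. dAUC is the mean AUC of 3 biological replicates divided by the mean AUC of the DMSO controls. Significance was tested by Dunnett's test against the DMSO control.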
For the target “Flavobacterium 1 (Flavobacterium glaciei)”, the relative growth is 1 (inactive).
For Argrobacterium 1 (Agrobacterium sp.), the relative growth is 1.01 (inactive).
As to Community 6, the relative growth is 1.03 (inactive).
Take “Prolinoborus 1 (Prolinoborus fasciculus)”: the relative growth is 0.986 (inactive).
Under “Paenibacillus 1 (Paenibacillus castaneae)” stands 1.01 (inactive).
As for “Pseudomonas 2 (Pseudomonas vancouverensis)”, the relative growth was 0.985 (inactive).
On to Serratia 1 (Serratia sp. 2015-2462-01), for which the relative growth was 1.02 (inactive).
Under Pseudomonas 1 (Pseudomonas baetica) stands 0.637 (inactive); under “Microbacterium 1 (Microbacterium arborescens)”, 1.02 (inactive).
For Aeromonas 1 (Aeromonas sp. AE235), the relative growth is 1.02 (inactive).
For the target Hymenobacter 1 (Hymenobacter glaciei), the relative growth was 1 (inactive).
In the case of Aeromonas 3 (Aeromonas popoffii), the relative growth was 1.02 (inactive).
As to “Carnobacterium 1 (Carnobacterium gallinarum)”, the relative growth is 1.19 (inactive).
Take Community 10: the relative growth was 1.03 (inactive).
Under “Flavobacterium 2 (Flavobacterium succinicans)” stands 1.01 (inactive); under Arthrobacter 3 (Arthrobacter sp.), 1.07 (inactive).
For Pseudomonas 3 (Pseudomonas mandelii), the relative growth is 0.984 (inactive).
Under Community 7 stands 0.945 (inactive); under Community 9, 1.09 (inactive); under Pseudomonas 5 (Pseudomonas baetica), 1.02 (inactive).
In the case of Pseudomonas 4 (Pseudomonas peli), the relative growth is 1.01 (inactive).
Under Neobacillus 1 (Neobacillus soli) stands 1.06 (inactive); under Arthrobacter 2 (Arthrobacter humicola), 1.1 (inactive).
Under Arthrobacter 1 (Arthrobacter humicola) stands 0.981 (inactive); under Community 4, 1.09 (inactive); under Oryzobacter 1 (Oryzobacter terrae), 0.925 (inactive).
In the case of Aeromonas 2 (Aeromonas sobria), the relative growth was 1.01 (inactive).
As to Pseudomonas 6 (Pseudomonas sp.), the relative growth is 1.1 (inactive).
On to Community 8, for which the relative growth is 0.99 (inactive).
Rhizobium 1 (Rhizobium herbae): the relative growth was 0.947 (inactive).
Bacillus 1 (Bacillus foraminis): the relative growth is 1.07 (inactive).
Regarding Sphingomonas 2 (Sphingomonas sp.), the relative growth was 1.01 (inactive).
